# Reference: article PMC7862700, “An all-to-all approach to the identification of sequence-specific readers for epigenetic DNA modifications on cytosine”
# Experiments:
# Assay in all cases: DAPPL (digital affinity profiling via proximity ligation, sequencing); 10 mM Tris-HCl pH 7.5, 50 mM NaCl, 1 mM DTT, 4% glycerol, room temperature, 30 min; GST-TFs on glutathione beads, 16-mer random dsDNA library, 0.1% formaldehyde crosslink after washing; high values mean tight binding
# FLI1 = target: T1, FLI1 (Homo sapiens, UniProt Q01543 1-452); conditions: protein: recombinant; tags: N-terminal GST; dsDNA, one strand shown
# T1 sequence: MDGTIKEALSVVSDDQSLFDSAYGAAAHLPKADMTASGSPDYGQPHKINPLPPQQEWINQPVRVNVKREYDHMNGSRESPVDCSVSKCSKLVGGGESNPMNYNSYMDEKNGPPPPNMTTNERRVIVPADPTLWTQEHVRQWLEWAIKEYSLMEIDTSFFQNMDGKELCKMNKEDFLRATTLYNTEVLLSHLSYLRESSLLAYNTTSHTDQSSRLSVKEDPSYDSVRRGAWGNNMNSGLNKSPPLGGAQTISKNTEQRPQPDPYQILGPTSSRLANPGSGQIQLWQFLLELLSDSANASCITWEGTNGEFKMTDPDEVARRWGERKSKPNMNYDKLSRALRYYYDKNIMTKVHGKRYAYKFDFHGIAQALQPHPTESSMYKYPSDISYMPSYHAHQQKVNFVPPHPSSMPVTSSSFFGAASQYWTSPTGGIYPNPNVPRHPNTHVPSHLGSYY
# In short: (§1)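 Pools of DNA-barcoded human transcription factors, expressed in yeast as GST fusions on glutathione beads and combined with a tag-only sample, were incubated with 200 nmole of a 16-mer random double-stranded DNA library. Incubation took 30 min at room temperature in Tris/NaCl/DTT/glycerol buffer and was followed by washing, 0.1% formaldehyde crosslinking, proximity ligation (BsaI/T4 ligase, 1 h, 37 °C), PCR amplification and sequencing on an Illumina NextSeq500. Binding signal is the ratio of a hexamer's read frequency for a factor to its frequency for the tag-only sample.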
# ELK1 = target: T2, ELK1 (Homo sapiens, UniProt P19419 1-428); conditions: protein: recombinant; tags: N-terminal GST; dsDNA, one strand shown
# T2 sequence: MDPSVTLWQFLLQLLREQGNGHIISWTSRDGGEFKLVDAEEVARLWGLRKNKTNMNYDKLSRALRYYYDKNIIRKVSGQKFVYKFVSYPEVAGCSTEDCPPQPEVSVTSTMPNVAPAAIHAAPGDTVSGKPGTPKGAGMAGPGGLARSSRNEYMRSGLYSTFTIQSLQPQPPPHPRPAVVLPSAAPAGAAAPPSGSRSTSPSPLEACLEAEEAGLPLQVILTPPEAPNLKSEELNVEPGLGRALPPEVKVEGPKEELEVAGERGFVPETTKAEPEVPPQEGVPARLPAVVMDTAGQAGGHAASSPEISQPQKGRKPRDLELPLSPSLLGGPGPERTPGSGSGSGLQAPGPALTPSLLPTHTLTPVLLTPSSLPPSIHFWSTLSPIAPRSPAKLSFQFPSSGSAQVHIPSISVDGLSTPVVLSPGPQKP
# In short: as §1
# GABPA = target: T3, GABPA (Homo sapiens, UniProt Q06546 1-454); conditions: protein: recombinant; tags: N-terminal GST; dsDNA, one strand shown
# T3 sequence: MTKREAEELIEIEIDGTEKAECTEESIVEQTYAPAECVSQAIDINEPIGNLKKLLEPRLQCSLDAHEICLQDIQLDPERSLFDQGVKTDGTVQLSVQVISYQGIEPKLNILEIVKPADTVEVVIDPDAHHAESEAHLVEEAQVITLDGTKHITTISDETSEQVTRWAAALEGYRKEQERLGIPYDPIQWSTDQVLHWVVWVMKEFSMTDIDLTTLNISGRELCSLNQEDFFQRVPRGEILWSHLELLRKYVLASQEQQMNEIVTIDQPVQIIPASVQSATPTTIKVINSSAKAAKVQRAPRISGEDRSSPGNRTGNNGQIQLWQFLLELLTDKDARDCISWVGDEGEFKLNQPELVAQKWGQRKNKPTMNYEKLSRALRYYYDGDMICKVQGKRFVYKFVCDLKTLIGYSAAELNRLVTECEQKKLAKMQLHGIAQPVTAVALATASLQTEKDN
# In short: as §1
# ERG = target: T4, ERG (Homo sapiens, UniProt P11308 1-479); conditions: protein: recombinant; tags: N-terminal GST; dsDNA, one strand shown
# T4 sequence: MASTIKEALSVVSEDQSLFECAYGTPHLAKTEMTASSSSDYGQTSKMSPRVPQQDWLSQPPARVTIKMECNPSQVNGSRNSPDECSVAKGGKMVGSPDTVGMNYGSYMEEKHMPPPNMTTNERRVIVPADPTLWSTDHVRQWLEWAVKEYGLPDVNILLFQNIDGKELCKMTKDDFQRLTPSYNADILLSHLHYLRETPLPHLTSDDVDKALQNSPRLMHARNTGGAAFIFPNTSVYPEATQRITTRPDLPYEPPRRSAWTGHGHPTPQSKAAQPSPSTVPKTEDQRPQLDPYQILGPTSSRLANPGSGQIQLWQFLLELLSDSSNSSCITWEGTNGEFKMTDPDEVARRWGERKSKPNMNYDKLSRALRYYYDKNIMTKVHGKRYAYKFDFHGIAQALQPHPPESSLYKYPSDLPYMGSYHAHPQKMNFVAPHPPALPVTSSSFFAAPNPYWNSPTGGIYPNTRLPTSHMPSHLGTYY
# In short: as §1
# ELF1 = ELF1 (Homo sapiens, UniProt P32519 1-619); conditions: protein: recombinant; tags: N-terminal GST; dsDNA, one strand shown
# In short: as §1
# EHF = target: T5, EHF (Homo sapiens, UniProt Q9NZC4 1-300); conditions: protein: recombinant; tags: N-terminal GST; dsDNA, one strand shown
# T5 sequence: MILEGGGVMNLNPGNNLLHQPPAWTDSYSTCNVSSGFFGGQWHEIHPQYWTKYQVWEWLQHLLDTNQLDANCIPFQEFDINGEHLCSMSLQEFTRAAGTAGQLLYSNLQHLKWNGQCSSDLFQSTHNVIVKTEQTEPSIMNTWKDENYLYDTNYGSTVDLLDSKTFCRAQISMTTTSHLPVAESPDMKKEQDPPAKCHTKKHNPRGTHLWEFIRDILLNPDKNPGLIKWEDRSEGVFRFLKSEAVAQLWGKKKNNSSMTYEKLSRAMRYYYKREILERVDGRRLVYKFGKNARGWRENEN
# In short: as §1
# SPI1 = SPI1 (Homo sapiens, UniProt P17947 1-270); conditions: protein: recombinant; tags: N-terminal GST; dsDNA, one strand shown
# In short: as §1
# SPIB = SPIB (Homo sapiens, UniProt Q01892 1-262); conditions: protein: recombinant; tags: N-terminal GST; dsDNA, one strand shown
# In short: as §1
# ELK3 = target: T6, ELK3 (Homo sapiens, UniProt P41970 1-407); conditions: protein: recombinant; tags: N-terminal GST; dsDNA, one strand shown
# T6 sequence: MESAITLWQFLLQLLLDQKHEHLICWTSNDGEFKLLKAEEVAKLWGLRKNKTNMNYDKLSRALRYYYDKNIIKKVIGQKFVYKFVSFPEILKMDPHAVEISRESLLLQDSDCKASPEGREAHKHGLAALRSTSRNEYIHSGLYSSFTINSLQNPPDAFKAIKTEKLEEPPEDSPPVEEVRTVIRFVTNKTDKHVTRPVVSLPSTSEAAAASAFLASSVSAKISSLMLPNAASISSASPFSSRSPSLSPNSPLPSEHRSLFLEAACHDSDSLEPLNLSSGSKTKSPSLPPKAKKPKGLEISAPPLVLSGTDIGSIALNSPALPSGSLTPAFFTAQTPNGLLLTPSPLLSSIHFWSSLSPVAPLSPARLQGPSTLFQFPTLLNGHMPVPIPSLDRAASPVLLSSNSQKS
# In short: as §1
# FEV = target: T7, FEV (Homo sapiens, UniProt Q99581 1-238); conditions: protein: recombinant; tags: N-terminal GST; dsDNA, one strand shown
# T7 sequence: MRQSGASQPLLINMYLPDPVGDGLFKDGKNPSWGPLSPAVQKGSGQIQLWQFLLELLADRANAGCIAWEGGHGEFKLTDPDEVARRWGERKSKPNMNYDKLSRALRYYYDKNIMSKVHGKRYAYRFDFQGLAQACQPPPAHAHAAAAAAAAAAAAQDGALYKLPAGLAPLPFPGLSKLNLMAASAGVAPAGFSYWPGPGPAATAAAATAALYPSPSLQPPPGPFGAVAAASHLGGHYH
# In short: as §1
# ETV5 = ETV5 (Homo sapiens, UniProt P41161 1-510); conditions: protein: recombinant; tags: N-terminal GST; dsDNA, one strand shown
# In short: as §1
# HSF1 = HSF1 (Homo sapiens, UniProt Q00613 1-529); conditions: protein: recombinant; tags: N-terminal GST; chain copies: 3; dsDNA, one strand shown
# In short: as §1
# SPIC = target: T8, SPIC (Homo sapiens, UniProt Q8N5J4 1-248); conditions: protein: recombinant; tags: N-terminal GST; dsDNA, one strand shown
# T8 sequence: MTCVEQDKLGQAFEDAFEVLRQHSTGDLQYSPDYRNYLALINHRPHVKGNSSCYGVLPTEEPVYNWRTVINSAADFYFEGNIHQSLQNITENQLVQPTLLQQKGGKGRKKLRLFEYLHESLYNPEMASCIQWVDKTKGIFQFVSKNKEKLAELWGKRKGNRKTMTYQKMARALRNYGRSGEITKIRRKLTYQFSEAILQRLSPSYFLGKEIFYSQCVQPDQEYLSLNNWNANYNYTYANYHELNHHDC
# In short: as §1
# ELF4 = ELF4 (Homo sapiens, UniProt Q99607 1-663); conditions: protein: recombinant; tags: N-terminal GST; dsDNA, one strand shown
# In short: as §1
# ELK4 = target: T9, ELK4 (Homo sapiens, UniProt P28324-2 1-405); conditions: protein: recombinant; tags: N-terminal GST; dsDNA, one strand shown
# T9 sequence: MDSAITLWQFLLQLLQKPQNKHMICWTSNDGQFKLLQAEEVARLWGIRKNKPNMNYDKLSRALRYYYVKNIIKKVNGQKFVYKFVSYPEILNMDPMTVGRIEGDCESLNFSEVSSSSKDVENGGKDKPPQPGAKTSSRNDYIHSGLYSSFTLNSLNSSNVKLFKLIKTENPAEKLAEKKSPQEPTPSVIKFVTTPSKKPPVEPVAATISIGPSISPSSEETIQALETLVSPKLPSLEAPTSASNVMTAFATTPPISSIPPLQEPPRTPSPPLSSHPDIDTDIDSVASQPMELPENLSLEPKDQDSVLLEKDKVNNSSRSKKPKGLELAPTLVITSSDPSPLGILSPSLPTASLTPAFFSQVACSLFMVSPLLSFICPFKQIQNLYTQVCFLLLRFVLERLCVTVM
# In short: as §1
# ETV2 = target: T10, ETV2 (Homo sapiens, UniProt O00321 1-342); conditions: protein: recombinant; tags: N-terminal GST; dsDNA, one strand shown
# T10 sequence: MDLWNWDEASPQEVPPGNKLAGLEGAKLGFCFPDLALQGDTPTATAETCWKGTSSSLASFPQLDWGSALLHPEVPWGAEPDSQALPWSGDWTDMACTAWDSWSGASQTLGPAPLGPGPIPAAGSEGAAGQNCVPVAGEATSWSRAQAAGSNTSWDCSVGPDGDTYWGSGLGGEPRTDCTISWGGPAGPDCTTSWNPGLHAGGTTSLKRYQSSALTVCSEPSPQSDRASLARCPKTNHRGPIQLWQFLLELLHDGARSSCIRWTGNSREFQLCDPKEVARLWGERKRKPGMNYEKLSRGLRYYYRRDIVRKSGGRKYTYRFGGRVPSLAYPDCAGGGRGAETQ
# In short: as §1
# ELF3 = target: T11, ELF3 (Homo sapiens, UniProt P78545 1-371); conditions: protein: recombinant; tags: N-terminal GST; dsDNA, one strand shown
# T11 sequence: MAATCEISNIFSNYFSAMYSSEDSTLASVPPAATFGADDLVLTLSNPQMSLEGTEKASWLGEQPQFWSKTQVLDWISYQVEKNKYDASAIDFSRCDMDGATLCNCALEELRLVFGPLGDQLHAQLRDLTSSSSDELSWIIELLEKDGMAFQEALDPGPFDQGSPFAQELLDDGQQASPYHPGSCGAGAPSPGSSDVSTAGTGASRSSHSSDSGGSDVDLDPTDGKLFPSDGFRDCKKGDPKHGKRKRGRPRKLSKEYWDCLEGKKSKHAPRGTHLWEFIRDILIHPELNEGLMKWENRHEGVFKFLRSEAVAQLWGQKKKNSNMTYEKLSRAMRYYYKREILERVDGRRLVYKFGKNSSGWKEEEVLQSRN
# In short: as §1
# CRX = CRX (Homo sapiens, UniProt O43186 1-299); conditions: protein: recombinant; tags: N-terminal GST; dsDNA, one strand shown
# In short: as §1
# ETV1 = ETV1 (Homo sapiens, UniProt P50549 1-477); conditions: protein: recombinant; tags: N-terminal GST; dsDNA, one strand shown
# In short: as §1
# Chain of SPIB (Q01892 whole entry): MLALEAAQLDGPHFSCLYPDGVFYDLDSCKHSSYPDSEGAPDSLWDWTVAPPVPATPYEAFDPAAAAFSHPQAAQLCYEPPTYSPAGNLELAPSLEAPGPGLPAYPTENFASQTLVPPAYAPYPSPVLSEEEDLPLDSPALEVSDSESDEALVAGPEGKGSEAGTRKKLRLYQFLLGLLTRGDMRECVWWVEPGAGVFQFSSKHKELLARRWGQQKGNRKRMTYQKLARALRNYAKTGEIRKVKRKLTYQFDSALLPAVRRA
# Chain of ELF1 (P32519 whole entry): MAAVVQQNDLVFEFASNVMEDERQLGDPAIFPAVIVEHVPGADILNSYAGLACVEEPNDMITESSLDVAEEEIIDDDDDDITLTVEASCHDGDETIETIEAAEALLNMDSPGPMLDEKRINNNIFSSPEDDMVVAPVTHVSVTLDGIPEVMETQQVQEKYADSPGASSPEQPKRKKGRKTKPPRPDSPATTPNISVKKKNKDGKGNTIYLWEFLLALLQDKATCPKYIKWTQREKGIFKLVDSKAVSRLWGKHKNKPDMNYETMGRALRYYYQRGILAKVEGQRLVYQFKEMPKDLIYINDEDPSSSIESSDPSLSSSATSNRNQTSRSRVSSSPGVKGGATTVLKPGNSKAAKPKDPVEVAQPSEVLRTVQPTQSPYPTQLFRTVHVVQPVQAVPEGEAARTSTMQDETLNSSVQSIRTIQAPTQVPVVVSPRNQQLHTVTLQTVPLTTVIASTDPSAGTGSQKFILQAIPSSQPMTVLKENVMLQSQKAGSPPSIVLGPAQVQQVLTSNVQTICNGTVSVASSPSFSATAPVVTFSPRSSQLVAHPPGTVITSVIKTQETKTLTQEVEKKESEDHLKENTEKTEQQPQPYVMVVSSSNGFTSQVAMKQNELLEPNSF
# Chain of ELF4 (Q99607 whole entry): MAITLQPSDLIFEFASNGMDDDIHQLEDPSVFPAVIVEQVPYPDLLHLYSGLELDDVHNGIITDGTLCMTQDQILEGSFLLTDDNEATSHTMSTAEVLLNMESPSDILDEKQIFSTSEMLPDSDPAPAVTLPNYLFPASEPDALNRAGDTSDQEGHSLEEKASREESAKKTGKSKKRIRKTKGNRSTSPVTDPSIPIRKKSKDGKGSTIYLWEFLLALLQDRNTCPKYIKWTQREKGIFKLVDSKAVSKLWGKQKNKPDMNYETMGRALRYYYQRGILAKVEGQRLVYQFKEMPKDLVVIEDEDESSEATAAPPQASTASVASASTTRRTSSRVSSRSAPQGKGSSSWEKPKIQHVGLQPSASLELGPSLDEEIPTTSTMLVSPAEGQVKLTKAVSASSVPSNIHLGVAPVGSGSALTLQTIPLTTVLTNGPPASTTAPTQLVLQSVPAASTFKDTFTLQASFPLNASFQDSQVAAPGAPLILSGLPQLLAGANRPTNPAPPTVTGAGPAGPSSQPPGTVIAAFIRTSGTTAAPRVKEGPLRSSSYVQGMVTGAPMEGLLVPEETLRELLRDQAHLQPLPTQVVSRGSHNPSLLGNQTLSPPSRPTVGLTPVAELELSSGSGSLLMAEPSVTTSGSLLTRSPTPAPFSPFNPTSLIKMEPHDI
# Chain of HSF1 (Q00613 whole entry): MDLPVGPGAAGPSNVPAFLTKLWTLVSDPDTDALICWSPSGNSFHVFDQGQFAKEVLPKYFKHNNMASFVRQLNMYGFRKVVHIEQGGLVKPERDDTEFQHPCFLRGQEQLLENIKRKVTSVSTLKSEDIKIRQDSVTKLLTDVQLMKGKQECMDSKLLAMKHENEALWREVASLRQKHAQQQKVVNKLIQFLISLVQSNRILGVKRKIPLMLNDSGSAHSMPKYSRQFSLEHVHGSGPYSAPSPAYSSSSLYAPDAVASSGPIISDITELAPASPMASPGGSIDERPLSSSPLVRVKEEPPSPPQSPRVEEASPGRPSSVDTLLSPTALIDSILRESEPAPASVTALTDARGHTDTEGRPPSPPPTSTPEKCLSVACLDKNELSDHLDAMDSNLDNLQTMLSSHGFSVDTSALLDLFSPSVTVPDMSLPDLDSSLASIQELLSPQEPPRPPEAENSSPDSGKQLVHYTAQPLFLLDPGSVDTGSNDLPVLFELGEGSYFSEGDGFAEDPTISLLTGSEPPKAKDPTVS
# Chain of CRX (O43186 whole entry): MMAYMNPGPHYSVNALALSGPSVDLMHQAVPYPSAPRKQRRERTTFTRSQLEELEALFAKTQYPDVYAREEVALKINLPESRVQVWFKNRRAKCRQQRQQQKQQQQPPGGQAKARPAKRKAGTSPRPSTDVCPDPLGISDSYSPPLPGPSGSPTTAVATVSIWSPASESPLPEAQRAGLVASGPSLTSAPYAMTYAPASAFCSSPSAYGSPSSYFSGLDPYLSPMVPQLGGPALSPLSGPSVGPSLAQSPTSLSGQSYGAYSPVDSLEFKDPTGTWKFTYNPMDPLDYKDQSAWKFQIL
# Chain of ETV5 (P41161 whole entry): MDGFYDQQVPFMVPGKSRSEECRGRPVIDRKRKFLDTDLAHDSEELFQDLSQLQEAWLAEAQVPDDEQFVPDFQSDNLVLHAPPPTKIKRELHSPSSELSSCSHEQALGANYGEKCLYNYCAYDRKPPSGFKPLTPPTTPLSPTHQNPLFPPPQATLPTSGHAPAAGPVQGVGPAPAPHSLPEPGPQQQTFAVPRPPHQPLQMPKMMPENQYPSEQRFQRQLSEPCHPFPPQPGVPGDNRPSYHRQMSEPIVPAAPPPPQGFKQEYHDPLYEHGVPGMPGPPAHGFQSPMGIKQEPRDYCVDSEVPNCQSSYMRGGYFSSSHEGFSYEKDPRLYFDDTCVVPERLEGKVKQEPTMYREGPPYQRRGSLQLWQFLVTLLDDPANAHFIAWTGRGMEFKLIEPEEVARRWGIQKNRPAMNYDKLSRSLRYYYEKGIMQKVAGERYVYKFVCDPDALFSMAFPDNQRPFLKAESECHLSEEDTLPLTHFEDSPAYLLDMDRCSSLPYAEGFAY
# Chain of ETV1 (P50549 whole entry): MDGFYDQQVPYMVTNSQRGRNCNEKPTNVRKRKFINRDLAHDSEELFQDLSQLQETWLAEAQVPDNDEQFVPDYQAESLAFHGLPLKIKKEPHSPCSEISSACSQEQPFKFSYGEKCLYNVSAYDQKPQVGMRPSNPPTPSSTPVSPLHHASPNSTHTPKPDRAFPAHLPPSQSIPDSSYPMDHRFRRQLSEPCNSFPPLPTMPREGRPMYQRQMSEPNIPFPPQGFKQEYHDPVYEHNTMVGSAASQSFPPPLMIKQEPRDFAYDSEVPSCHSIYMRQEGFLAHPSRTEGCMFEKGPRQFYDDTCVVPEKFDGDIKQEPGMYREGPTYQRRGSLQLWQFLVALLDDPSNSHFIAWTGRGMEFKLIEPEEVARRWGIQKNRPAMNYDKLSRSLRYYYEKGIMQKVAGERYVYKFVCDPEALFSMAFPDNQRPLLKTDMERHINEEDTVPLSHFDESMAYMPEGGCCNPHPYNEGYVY
sequence,measurement,setting,value
CTATTG,binding signal,FLI1,"1.33 fold enrichment (6-mer frequency, TF over GST control)"
same,binding signal,ELK1,"1.33 fold enrichment (6-mer frequency, TF over GST control)"
same,binding signal,GABPA,"1.31 fold enrichment (6-mer frequency, TF over GST control)"
same,binding signal,ERG,"1.3 fold enrichment (6-mer frequency, TF over GST control)"
same,binding signal,ELF1,"1.37 fold enrichment (6-mer frequency, TF over GST control)"
same,binding signal,EHF,"1.28 fold enrichment (6-mer frequency, TF over GST control)"
same,binding signal,SPI1,"1.26 fold enrichment (6-mer frequency, TF over GST control)"
same,binding signal,SPIB,"1.2 fold enrichment (6-mer frequency, TF over GST control)"
same,binding signal,ELK3,"1.23 fold enrichment (6-mer frequency, TF over GST control)"
same,binding signal,FEV,"1.24 fold enrichment (6-mer frequency, TF over GST control)"
same,binding signal,ETV5,"1.31 fold enrichment (6-mer frequency, TF over GST control)"
same,binding signal,HSF1,"1.1 fold enrichment (6-mer frequency, TF over GST control)"
same,binding signal,SPIC,"1.4 fold enrichment (6-mer frequency, TF over GST control)"
same,binding signal,ELF4,"1.28 fold enrichment (6-mer frequency, TF over GST control)"
same,binding signal,ELK4,"1.29 fold enrichment (6-mer frequency, TF over GST control)"
same,binding signal,ETV2,"1.31 fold enrichment (6-mer frequency, TF over GST control)"
same,binding signal,ELF3,"1.39 fold enrichment (6-mer frequency, TF over GST control)"
same,binding signal,CRX,"1.14 fold enrichment (6-mer frequency, TF over GST control)"
same,binding signal,ETV1,"1.36 fold enrichment (6-mer frequency, TF over GST control)"
